Screen size: about 69,000 compounds; about 950 (1.4%) showed an effect of 50% or more. What follows is part of a selection rich in strong results, with near analogues and random picks from the rest.
tested on: Mycobacterium tuberculosis; assay: Cornell M. t heat shock assay; format: functional, organism-based; parameters: dose or concentration left out as unconfirmed; further: in the data most compounds retested in dose-response had high values

Row | SMILES | Percent Effect [%]
1 | CCOCC1CN(c2ccncn2)Cc2cnn(CC3CC3)c21.O=C(O)C(F)(F)F.O=C(O)C(F)(F)F (stereo not given) | -24.31
2 | COc1cccc(CNC(C)C)c1OCc1ccc(C)cc1.Cl | 4.479
3 | Cc1nc(-c2cc(Cl)c3c(c2)CC(CN)O3)c[nH]1 (stereo not given) | 42.51
4 | COCCO[C@H]1CCN(Cc2cccnc2)[C@H]1Cc1cccnc1.O=C(O)C(F)(F)F.O=C(O)C(F)(F)F.O=C(O)C(F)(F)F | -30.96
5 | Cc1cc(C)nc(N2CC=C[C@@H]2C(=O)NCc2ccc3c(c2)OCO3)n1.Cl | 15.24
6 | Cc1ccc2c(c1)SCC(=O)N2CC(=O)N1CCCC1c1nccs1 (stereo not given) | 34.79
7 | CCOCC(=O)NCCCn1ccnc1-c1ccccc1 | 0.7963
8 | CCCc1nc(CNC(=O)Cc2csc(C)n2)cs1 | 8.263
9 | Cc1nc(CN(C)C2CCN(Cc3nc4ccccc4s3)C2)no1 (stereo not given) | -21.16
10 | Cn1nnc2c1C(COCc1cccnc1)CN(Cc1ccoc1)C2.O=C(O)C(F)(F)F.O=C(O)C(F)(F)F (stereo not given) | -46.31
11 | CC(C)(C)OC(=O)NCC1CCCCN1Cc1ccncc1 (stereo not given) | 24.03
12 | CCOC1COC2(CCN(Cc3cccc(C#N)c3)CC2)C1.O=C(O)C(F)(F)F (stereo not given) | -5.189
13 | Clc1ccccc1-c1nc(CNCCn2cccn2)cs1 | 54.38
14 | Cc1nc(NCc2noc(C3CCCO3)n2)c2ccsc2n1 (stereo not given) | 12.93
15 | Cc1ccc(CN(Cc2nc3c(cnn3C)c(=O)[nH]2)C(C)C)s1 | -2.161
16 | CCOC(=O)N1CC2(CCNCC2)c2cc(Cl)ccc21.Cl | -1.259
17 | O=C(CC1CC2(CCN(CC3CC3)CC2)c2ccccc21)NC1CCC1.O=C(O)C(F)(F)F (stereo not given) | -33.11
18 | O=C(O)C(F)(F)F.O=C(c1ccncc1F)N1CC[C@@H]2OC(COCC3CC3)CC[C@@H]21 (stereo not given in full) | -24.6
19 | Cc1ccc2c(c1)C(NCc1ccccn1)CC2 (stereo not given) | 89.07
20 | O=C(NCCc1ccccn1)[C@@]12CCO[C@@H]1CCN(c1ncccn1)C2 | -5.799
21 | Clc1ccc(Cc2nc(CNCCn3cccn3)cs2)cc1 | 102.1
22 | Cc1ccc(-c2ccc(C3CNCCO3)nc2)cc1.Cl (stereo not given) | -12.85
23 | CSc1ccc(CN2C[C@@H]3CC[C@@](O)(c4ccc(C)cn4)[C@@H]3C2)cc1 | 28.36
24 | Clc1ccc2cccnc2c1CN1CCCC(Cn2cncn2)C1 (stereo not given) | 18.36

Row | SMILES | Percent Effect [%]
25 | CCc1ccc(CN2CC[C@H]3[C@H]2CC(=O)N3Cc2cccc(C)n2)o1.O=C(O)C(F)(F)F.O=C(O)C(F)(F)F | -1.259
26 | COc1cc(C(=O)Nc2nc(C)no2)cc(OC)c1Br | 104.3
27 | Cc1cc(NCCNc2cccnc2)nc(N)n1 | -13.91
28 | Cc1cc(NCCc2cnccn2)nc(-c2ccccc2O)n1 | 15.98
29 | CNC(=O)c1cccc(CNC(C)c2cc(Cl)ccc2OC)c1 (stereo not given) | -13.72
30 | O=C(Cn1c(=O)oc2ccccc21)NCC(O)c1ccc2c(c1)CCO2 (stereo not given) | -3.535
31 | O=C(C1CCC1)N1CCC(=O)N(C2CC2)Cc2cc(F)ccc21 | 39.59
32 | CC(C)Cn1ccnc1CNC(=O)NC(C)(C)c1nccs1 | -19.09
33 | CCc1cnc(N)nc1NCc1ccc(OC)cc1OC | -28.22
34 | Cn1cc(CN2CC[C@H]3O[C@H](C(=O)Nc4cnccn4)CC[C@H]32)cn1.O=C(O)C(F)(F)F | -14.77
35 | Cc1csc2ncc(-c3ccnc(N4CCCC[C@@H]4CO)n3)c(=O)n12 | 73.7
36 | O=C(O)C(F)(F)F.O=C(O)C(F)(F)F.c1cc(CN2CCc3ncc(CN4CCCCC4)n3CC2)cs1 | -20.06
37 | CNC(=O)NC(=O)CN1CCN(CC2CC2)c2ccccc21 | 34.37
38 | O=C(NC1CCCC1)c1nc2c(o1)CN(CCO)C2 | 51.46
39 | O=C(c1nn(-c2ccccc2F)cc1O)N1CCCC1 | 42.43
40 | CN(C)CCOCc1nnc2n1CCN(Cc1ccoc1)CC2.O=C(O)C(F)(F)F.O=C(O)C(F)(F)F | -36.04
41 | Cc1nnc(NC(=O)CN2CCCC(Cn3cncn3)C2)s1 (stereo not given) | 2.027
42 | Cl.Fc1cccc(CN2CCC(c3cc4ncccc4cn3)CC2)c1F | 102.4
43 | CCC(=O)N1CCC2(CC1)c1nc[nH]c1CCN2S(C)(=O)=O | -7.001
44 | Fc1ccc2[nH]c(C3CCCN3CCc3ccccn3)nc2c1 (stereo not given) | 61.35
45 | Cc1cnccc1CN1CC[C@@](C)(O)[C@H](Oc2cccc(F)c2)C1 | -11.46
46 | CS(=O)(=O)Cc1ccc(Cl)cc1NCc1cccc(F)c1F | 57.79
47 | CNC(=O)C1CNCCN1C(=O)c1ccc(C(F)(F)F)nc1C.Cl (stereo not given) | 13.87
48 | CN1CCC(N2Cc3nc(N)ncc3C2=O)CC1 | -6.315

Row | SMILES | Percent Effect [%]
49 | CS(=O)(=O)CC(=O)N1C[C@H]2CCC[C@@]2(COCc2ccccn2)C1.O=C(O)C(F)(F)F | 1.254
50 | CNc1cc(C2CCCNC2)nc(C)n1.Cl.Cl (stereo not given) | -17.65
51 | Cc1cnc(NC(=O)c2csc(NC3CCCC3)n2)s1 | 106.1
52 | Cc1cc2nc(C(C)C)cc(NCCc3ccncc3)n2n1 | 5.483
53 | O=C(O)C(F)(F)F.O=C(c1ccncn1)N1CCC[C@]2(C[C@H](Oc3ncccc3F)CO2)C1 | -22.98
54 | Br.Cc1ccc(C(=O)CN(C2=NCCCCC2)c2ccccc2)cc1 | 26.5
55 | Cc1cc(CN2CC[C@H]3C[C@H](C(=O)N4CCC(C)CC4)O[C@H]3C2)no1.O=C(O)C(F)(F)F | -0.569
56 | Cc1ccc(-c2nc(CNC(C)CCO)[nH]c2-c2ccccn2)cc1 (stereo not given) | 77
57 | COCCN(C(=O)c1ccccn1)c1nc2c(s1)CCc1c-2cnn1C | 15.96
58 | O=C(O)C(F)(F)F.O=C(c1ccnnc1)N1C[C@H]2CCC[C@@]2(COCc2ccccn2)C1 | -25.48
59 | CC(=O)N1CCN(c2ccc3ccc(C(=O)NC4CCCC4)cn23)CC1 | 69.47
60 | CCOc1ccccc1OCCN(C)Cc1nccn1C | -26.9
61 | COC(=O)N1CCC(Nc2cccc(F)c2C(C)=O)CC1 | 5.265
62 | Cc1nc(Nc2nncs2)cc(C2CCCN2C)n1 (stereo not given) | -13.41
63 | Cc1csc(NC(=O)CN(C)CCOc2cccc(F)c2)n1 | 95.41
64 | O=C(Nc1ccc(=O)n(Cc2ccccc2Cl)c1)C1CC1 | 42.02
65 | CN(C)C(=O)CN1CCC2(CCN(CC3CC3)CC2)C1=O.O=C(O)C(F)(F)F | -28.35
66 | COCc1ncn(Cc2nc(-c3ccc(OC)cc3F)oc2C)n1 | -9.071
67 | O=S(=O)(CCc1ccccc1)Cc1nc(C2CC2)no1 | 59.77
68 | Cc1nc(CN2CCCC2Cn2cccn2)nc2ccccc12 (stereo not given) | 33.45
69 | Cc1nnc(NC(=O)CN2CCCC(c3ccn[nH]3)C2)s1 (stereo not given) | 101.7
70 | CC(=O)N1CC2(CCNCC2)c2cc(Cl)ccc21.Cl | 3.682
71 | CC(C)Nc1cccc(CC2CCN(C)C2)n1.O=CO (stereo not given) | 4.45
72 | COC(=O)c1ccc(CN[C@@H]2COC[C@H]2Cc2cc(C)no2)cc1.O=C(O)CC(O)(CC(=O)O)C(=O)O | -21.34

Row | SMILES | Percent Effect [%]
73 | O=C(O)C(F)(F)F.O=C(c1cnccn1)N1C[C@@H]2C[C@@H](c3nc(C4CC4)cs3)O[C@@H]2C1 | 1.274
74 | O=C(C1CCCO1)N1CCC2(CC1)COCCN(Cc1cccnc1)C2.O=C(O)C(F)(F)F.O=C(O)C(F)(F)F (stereo not given) | -5.406
75 | Cc1[nH]c2ccccc2c1-c1ccnc(N[C@@H](C)CO)n1 | -31.62
76 | CC(C)Cc1nc(CN(C)c2cc(C(C)C)nc3ccnn23)no1 | 23.84
77 | Cc1nn(C)c(Cl)c1CNCc1cccnc1N1CCN(C)CC1.Cl | -22.17
78 | CCOc1ncccc1NC(=O)c1sccc1C | 102.4
79 | CCCN(C(=O)c1cnccn1)c1nc2c(s1)CCc1c-2cnn1C | -8.207
80 | Cc1cccc(CN2CCCC2c2cncc(Nc3nncs3)n2)c1 (stereo not given) | 96.91
81 | CC(C)c1cc(C(=O)N2CCCC(n3cncn3)C2)n[nH]1 (stereo not given) | -20.76
82 | O=C(c1ccoc1)N1CCn2cnc(COCC3CC3)c2C1 | 1.475
83 | CC(C)N(C)CC(=O)Nc1ccc(-n2ccc(C(N)=O)n2)cc1 | 4.536
84 | O=C(O)C(F)(F)F.O=C([C@@H]1CCO[C@@H]2CCN(Cc3ccc(F)cc3)C[C@H]21)N1CCCCO1 | -25.18
85 | CCCn1ncc(-c2ccnc(N[C@@H]3C[C@@H]4CC[C@H]3C4)n2)c1C | 50.09
86 | Cc1cc(N[C@@H](CO)c2ccccc2)n2nc(C)c(C)c2n1 | 11.1
87 | CN(Cc1nc(COc2ccccc2)no1)CC1Cc2ccccc2O1 (stereo not given) | 29.18
88 | CSc1ccccc1C(=O)N1C[C@H]2CC[C@@H]1CN(C(=O)C1CCC1)C2 | 6.914
89 | Cc1ccc(CNc2ccccc2-n2ccc(C)n2)nc1 | 73.74
90 | COc1cccc(-c2nc(CNC(C)Cn3cccn3)cs2)c1 (stereo not given) | 89.4
91 | COCCn1cc(C(=O)N2CCCC2c2cc(C)on2)c2ccccc21 (stereo not given) | -20.39
92 | Cc1cc2c(c(-c3c[nH]c(C)n3)c1)OC(CN)C2 (stereo not given) | 1.503
93 | Cc1c(C2N3C[C@]4(C)CN2C[C@](C)(C3)C4=O)[nH]c(=O)[nH]c1=O (stereo not given in full) | 74.22
94 | Cc1cc(C(F)(F)F)n2nc(C3CCCN3C3CCSCC3)cc2n1.O=C(O)CC(O)(CC(=O)O)C(=O)O (stereo not given) | -13.15
95 | Cn1cnc2c1CCN(CCCc1ccccc1)C2 | 8.155
